Screens (PubChem BioAssay)
Only some compounds are listed: those with a hit (about 4.1% of all), similar ones and a draw of the others.
hcDAF-12 act – H. contortus DAF-12 nuclear receptor activators, primary screen, cell-based, luminescence, HEK293, lit1-tk-luc reporter; HEK293 hcDAF-12 lit1-tk-luc reporter; 0% DMSO, 100% Δ7-dafachronic acid; activation, % at 6.8 µM; actives 1.4% (n = 370,000);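 active = activation above the mean of all tested compounds plus 3 SD, cut at about 5.5% in these data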;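 also: 100% = response to 3 µM Δ7-dafachronic acid high control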
DAX1 inh-1 – DAX1 (NR0B1) inhibitors, primary screen, cell-based, HEK293, Gal4-DAX1, luciferase luminescence | Nuclear receptor subfamily 0 group B member 1 (Homo sapiens), P51843 | HEK293 Gal4-DAX1 luciferase reporter | inhibition, % at 6.75 µM | actives 0.99% (n = 340,000);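 active = inhibition above the mean over all tested compounds plus 3 SD, cut at about 4.2% in these data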;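 also: 0% = DAX1-transfected cells with DMSO and 100% = empty-vector control cells with DMSO; inhibition shows as a rise in luminescence from relieved DAX1 repression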
Target sequence (P51843 207-470 limits assumed): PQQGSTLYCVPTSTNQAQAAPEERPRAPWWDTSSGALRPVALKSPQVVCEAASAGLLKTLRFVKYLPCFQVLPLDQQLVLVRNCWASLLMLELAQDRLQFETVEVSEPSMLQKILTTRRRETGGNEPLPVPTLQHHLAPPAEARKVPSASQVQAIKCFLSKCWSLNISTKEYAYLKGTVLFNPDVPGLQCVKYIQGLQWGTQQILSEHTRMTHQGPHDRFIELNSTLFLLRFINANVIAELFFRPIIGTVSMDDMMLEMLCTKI
hgDAF12 agonist – H. glycines DAF-12 receptor agonists, primary screen, cell-based, luminescence, HEK293, GAL4 fusion, UAS-luciferase; Nuclear hormone receptor DAF-12 (Heterodera glycines), GAL4 fusion; HEK293 GAL4-hgDAF12 UAS-luciferase reporter, agonist luminescence; normalized to butyrate control; activation, % at 6.8 µM; actives 1.8% (n = 370,000);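 active = activation above a cutoff set at the mean of all screened compounds plus 3 SD, cut at about 10% in these data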;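 also: 0% = DMSO wells and 100% = sodium butyrate wells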
ssDAF12 agonist – S. stercoralis DAF-12 nuclear receptor activators, primary screen, cell-based, luminescence, HEK293, GRIP1 co-expression, lit1-tk-luc. HEK293 ssDAF-12/GRIP1 lit1-tk-luc reporter; % of 3 µM dafachronic acid response. actives 1% (n = 370,000). activation, % at 6.8 µM. Nuclear hormone receptor DAF-12 (Strongyloides stercoralis);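 active = activation above the mean over all tested compounds plus 3 SD, cut at about 0.9% in these data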;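 also: 0% = DMSO-only wells and 100% = 3 µM delta7-dafachronic acid wells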
DAX1 inh-2 – DAX1 (NR0B1) inhibitors on StAR promoter, primary screen, cell-based, luminescence, SF-1 (NR5A1), full-length DAX-1; HEK293T StAR-luciferase reporter, SF-1/DAX-1 repression relief; inhibition, % at 6.8 µM; actives 1.1% (n = 370,000); AID 652010, 2013;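 active = inhibition above the mean over all tested compounds plus 3 SD, cut at about 3.6% in these data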;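 also: 0% = DAX-1 cells with DMSO and 100% = cells lacking DAX-1 with DMSO; higher inhibition means more luminescence from relief of DAX-1 repression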
DAX1 inh confirm – DAX1 (NR0B1) inhibitors relieving SF-1 repression, confirmation, cell-based, luminescence, HEK293T, full-length DAX-1, SF-1 activated StAR promoter | actives 87% (n = 2,400) | inhibition, % at 6.8 µM | shares compounds with DAX1 inh-2 | HEK293T StAR-promoter luciferase reporter, SF-1/DAX-1 repression;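 active = inhibition above the average of every tested compound plus 3 SD, cut at about 3.8% in these data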;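 also: 0% = DAX-1 cells with DMSO and 100% = no DAX-1 control cells with DMSO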
SF1 AF2mut Luc – StAR reporter signal changes without DAX1, counter-screen for DAX1 inhibitor project, cell-based, luminescence, AF-2 mutant SF-1, transactivation. shares compounds with DAX1 inh-2. HEK293 StAR-luciferase, SF-1 AF2 mutant. inhibition, % at 6.8 µM. actives 78% (n = 2,400);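 active = inhibition above the mean of all tested compounds plus 3 SD, cut at about 3% in these data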;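 also: 0% = DAX-1 transfected cells with DMSO and 100% = cells without DAX-1 with DMSO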
LXR ag – LXR agonists, Gal4 luciferase reporter, confirmation, counter-screen for hcDAF-12 agonist project, cell-based, luminescence, HEK293, H. contortus campaign. activation, % at 6.8 µM. HEK293 Gal4-LXR tk-luc reporter, 24 h; normalized: DMSO 0%, positive control 100%. shares compounds with hcDAF-12 act. 3,400 tested, under 10 active;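 active = mean percent activation of the reporter above a cutoff set as the average over tested compounds plus their standard deviation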
Target sequence (P55055 whole entry, looked up, the tested form may be a part): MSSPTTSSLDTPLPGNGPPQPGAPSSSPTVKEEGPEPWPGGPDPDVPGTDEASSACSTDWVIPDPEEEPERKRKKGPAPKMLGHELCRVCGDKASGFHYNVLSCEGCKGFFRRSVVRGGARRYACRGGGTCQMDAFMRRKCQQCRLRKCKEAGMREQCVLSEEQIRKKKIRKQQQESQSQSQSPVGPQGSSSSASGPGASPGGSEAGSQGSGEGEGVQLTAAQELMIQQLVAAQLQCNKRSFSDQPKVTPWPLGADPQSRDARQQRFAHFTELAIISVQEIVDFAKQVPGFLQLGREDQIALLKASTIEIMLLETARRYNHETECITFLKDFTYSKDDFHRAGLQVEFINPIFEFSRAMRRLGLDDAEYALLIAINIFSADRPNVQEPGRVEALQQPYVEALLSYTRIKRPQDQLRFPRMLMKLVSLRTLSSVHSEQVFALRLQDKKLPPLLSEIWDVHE
hcDAF12 conf – H. contortus DAF-12 receptor agonists, confirmation, cell-based, luminescence, HEK293, lit1-tk-luc, triplicate; shares compounds with hcDAF-12 act; HEK293 hcDAF-12 lit1-tk-luc reporter; % of Δ7-dafachronic acid response; activation, % at 6.8 µM; actives 61% (n = 3,400); AID 743032, 2013;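 active = mean activation across triplicate tests above the threshold derived from the earlier primary screen, cut at about 5.5% in these data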;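 also: 0% = DMSO only wells and 100% = 3 µM Δ7-dafachronic acid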
hgDAF12 conf – H. glycines DAF-12 receptor agonists, confirmation, cell-based, luminescence, HEK293, GAL4-LBD fusion. shares compounds with hgDAF12 agonist. HEK293 GAL4-hgDAF12 luciferase reporter, agonist mode; percent of butyrate response. activation, % at 6.8 µM. actives 80% (n = 3,300). AID 743050, 2013;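 active = mean activation over triplicate wells above the hit cutoff derived from the earlier primary screen, cut at about 11% in these data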;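 also: 0% = DMSO low control and 100% = 2 mM sodium butyrate high control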
LXRb DAF12 ctr – LXR agonists, Gal4 luciferase reporter, confirmation, counter-screen for hgDAF-12 agonist project, cell-based, luminescence, HEK293, H. glycines campaign | shares compounds with hgDAF12 agonist | 24 h | activation, % at 6.8 µM | 3,300 tested, under 10 active | AID 743051, 2013;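 active = mean activation of the triplicate above a set limit carried over from the primary screen, none filed active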
The depositor's hits bear a star; nt = no result shown.

SMILES	hcDAF-12 act	DAX1 inh-1	hgDAF12 agonist	ssDAF12 agonist	DAX1 inh-2	DAX1 inh confirm	SF1 AF2mut Luc	hgDAF12 conf	LXRb DAF12 ctr	others
OC[C@H]1O[C@@H](c2nc3ccc(-c4nc(-c5cccs5)no4)cc3[nH]2)C[C@@H]1O	6.1*	nt	15.1*	0.9	4.8*	10.5*	8.7*	15.9*	0.7
CCCC(=O)OC/C(O)=C(\C#N)c1nc2ccccc2[nH]1	1.5	-0.1	-5.5	-0.7	-0.5	nt	nt	nt	nt
Cc1ccc(OCC(=O)NC2CCS(=O)(=O)C2)c(C)c1 (centres undefined)	-0.2	1.1	2.1	-0.5	-0.5	nt	nt	nt	nt
Cc1ccc(-c2nc(-c3ccncc3)no2)c(Cl)c1	7.6*	0.1	15.8*	1.5*	2.7	nt	nt	16.3*	1.2	LXR ag=1.5;hcDAF12 conf=8.5*
Fc1ccc(NC(=S)Nc2cccc3ccccc23)cc1F	3.7	1.0	2.3	0.3	0.6	nt	nt	nt	nt
O=C(/C=C/c1ccco1)NC(=S)Nc1cc(-c2nc3ccccc3s2)ccc1Cl	11.7*	2.1	14.8*	2.8*	2.5	nt	nt	6.0	0.1	LXR ag=0.1;hcDAF12 conf=5.1
COCCCN1CC(=O)N2C(c3cccc(C)c3)c3[nH]c4ccccc4c3C[C@H]2C1=O (some centres undefined)	4.1	-0.3	-1.8	-0.7	-0.5	nt	nt	nt	nt
O=C(NNCc1ccccc1)c1ccccn1	2.9	1.8	18.6*	-0.3	7.8*	9.2*	4.7*	14.2*	0.6
c1ccc2c(c1)CCN(c1nc3cc4c(cc3s1)OCO4)C2	8.8*	3.0	13.9*	2.2*	4.2*	nt	nt	19.1*	1.1	LXR ag=1.6;hcDAF12 conf=8.1*
CN(c1ccccc1C(N)=O)S(=O)(=O)c1ccccc1	0.8	0.1	-1.2	-0.8	-0.4	nt	nt	nt	nt
CN1CCCN(C(=O)CSc2ccccc2)CC1	-1.2	-0.2	-0.4	-0.7	0.1	nt	nt	nt	nt
COc1ccc(/C=N/Nc2cc(OC)ncn2)cc1	9.2*	-1.4	14.1*	2.2*	6.5*	15.0*	7.2*	16.5*	1.0	LXR ag=1.4;hcDAF12 conf=9.4*
O=Nc1c2cc3ccccc3[nH]c-2c2ccccc12	10.3*	0.3	23.1*	1.1*	7.7*	9.8*	8.4*	23.0*	1.4	LXR ag=2.5;hcDAF12 conf=11.5*
CC1CCN(C(=O)c2cc(-c3ccccc3O)on2)CC1	6.2*	3.5	23.6*	1.1*	10.2*	12.4*	9.4*	16.6*	0.8
COC(=O)c1ccc2nc(-c3ccc(S(C)(=O)=O)cc3)cn2c1	0.2	3.9	-0.5	-1.5	0.1	nt	nt	nt	nt
CCOc1ccc(N2CC(C(=O)Nc3ccncc3)CC2=O)cc1 (centres undefined)	1.4	-2.0	-0.6	-0.2	-0.1	nt	nt	nt	nt
O=C(/C=C/Nc1ccccc1F)c1cccs1	26.2*	-0.2	29.1*	3.9*	5.7*	15.2*	7.8*	nt	nt	LXR ag=2.4;hcDAF12 conf=22.5*
O=C(NC(=S)NNC(=O)c1cccs1)c1ccccc1	3.9	1.0	4.2	0.1	1.0	nt	nt	nt	nt
CN1Cc2nnn(Cc3ccccc3)c2-c2ccccc2S1(=O)=O	-2.3	nt	2.5	-0.9	-0.6	nt	nt	nt	nt
C=CCSc1nnc(NC(=O)Cc2ccc(OC)c(OC)c2)s1	0.5	0.1	2.6	-1.4	0.0	nt	nt	nt	nt
CC1CCN(C(=O)c2ccc(-c3ccccc3Cl)o2)CC1	4.2	2.5	16.1*	0.5	16.8*	13.8*	8.6*	13.1*	0.7
CN(C)c1ccc(C=C2C(=O)OC(C)(C)OC2=O)cc1	-1.0	0.7	1.5	-0.2	-0.6	nt	nt	nt	nt
CCCCCCCCN1C(=O)[C@@H](CC(=O)N2CCN(C(=O)c3ccco3)CC2)C[C@@]2(C(=O)OC)C1=C[C@H](COCc1ccccc1)O[C@@H]2C	-2.4	nt	1.9	-0.9	1.2	nt	nt	nt	nt
CCOc1ccc(C2C(C#N)=C(N)N(N(C)C)C3=C2C(=O)CC(C)(C)C3)cc1 (centres undefined)	-2.3	-1.0	0.3	-1.5	0.0	nt	nt	nt	nt
CCOC(=O)C1=CCC(c2cc3ccccc3[nH]2)NC1 (centres undefined)	8.0*	nt	15.5*	1.1*	5.7*	8.9*	5.0*	19.1*	0.8	LXR ag=1.0;hcDAF12 conf=6.4*
Cc1cc(C)c(SSc2nnnn2-c2ccccc2)c(C)c1	-0.3	0.7	-1.0	-1.0	-1.0	nt	nt	nt	nt
COc1cccc(-c2cnc3c(NC=O)cc(-c4ccc(O)c(OC)c4)cn23)c1	-2.5	nt	-1.6	-1.5	-1.2	nt	nt	nt	nt
C[C@@H]1CN(C(=O)OC(C)(C)C)CCN1c1ccc(Br)c(C#N)c1	-1.2	nt	2.5	-2.1	-2.5	nt	nt	nt	nt
Cc1csc(NC(=O)c2cc3ccccc3o2)n1	12.0*	-0.7	17.5*	2.5*	8.6*	15.1*	6.1*	19.5*	1.2	LXR ag=1.5;hcDAF12 conf=8.9*
